From PubChem BioAssay AID1259420 (Broad Institute, 2018) come the findings set out here.

“And” between values parts separate entries of the source, which are not always exact repeats. Equal entries are not always repeated. Among all 1,000 compounds or so, about 250 (25%) were called active. Another 31% or so got no clear call; they are omitted. Not all results are given here. Entries with a potency or affinity are not part of this list. Values without a mark were called inactive. The rule behind the calls is not given here.

The assay can be described thus: T. gondii intracellular growth, IFN-gamma absent, dose response, cell-based (AID 1259420).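 Note: host cells were HeLa; final incubation lasted 72 hours.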 Particulars: Toxoplasma gondii growth in host cells, no IFN-gamma.

On to `O=C(CC1CC1)N[C@H]1CN(C(=O)c2ccoc2)C[C@@H]2CCCO[C@H]21`, for which the max activity (at 19.5 µM unless noted) was -10.1% [at 10 µM].
As to `CCc1c(C)sc2c1CCN(Cc1nc(-c3cccc(C)c3)oc1C)C2c1ccccc1` (configuration not stated), the max activity (at 19.5 µM unless noted) was -7.44% [at 0.08 µM].
For the compound `O=C1CNC[C@@H]2[C@@H](c3ccc(C#Cc4cccnc4)cc3)[C@@H](CO)N12`, the max activity is 9.41% (at 2.6 µM) and -13% (at 10 µM).
On to `CC(C)(O)C#Cc1cccc(-c2n[nH]c(Cc3ccccc3)n2)c1`, for which the max activity (at 19.5 µM unless noted) is 21.1%.
As to `O=S(=O)(c1ccc2c(c1)CCCC2)N1CCC2(CC1)NCCN=C2NCc1ccc2c(c1)OCO2`, the max activity (at 19.5 µM unless noted) is -6.04% [at 0.08 µM].
In the case of `CCc1ccc(S(=O)(=O)N2CCC3(CC2)NCCN=C3NCc2cc(F)cc(F)c2)cc1`, the max activity (at 19.5 µM unless noted) was -11.1% [at 0.08 µM].
As for `Cc1cccc(CNC2=NCCNC23CCN(S(=O)(=O)c2ccc4c(c2)CCCC4)CC3)c1`, the max activity (at 19.5 µM unless noted) is -9.87%.
Same read-out and setting: next, `Cc1ccc(CNC2=NCCNC23CCN(S(=O)(=O)c2ccc(Cl)s2)CC3)cc1`: -6.39% [at 2.6 µM].
Turning to `CCc1ccccc1-c1cccc(-n2cnnc2)c1`, under “at 19.5 µM unless noted”, the max activity is 23.8% [at 10 µM].
On the same count and under the same terms, next, `CCc1cc(C(=O)Nc2ccc(C)cc2-c2cc(C)[nH]n2)c2c(C)noc2n1`: -5.68% [at 5 µM].
On to `CN(C)CCN1CCOCC2(CCCN(C(=O)c3ccc4cc[nH]c4c3)C2)C1` (configuration not stated), for which the max activity (at 19.5 µM unless noted) is -5.04% [at 2.6 µM].
As for `COCC1CN(Cc2cc(C)on2)Cc2c1cnn2CC1CC1` (configuration not stated), the max activity (at 19.5 µM unless noted) is -5.27% [at 10 µM].
`COc1ccc(-n2c(C)c([N+](=O)[O-])c3ccc(O)cc32)cc1`: for the setting “at 19.5 µM unless noted”, the max activity was 7.23% [at 1.2 µM].
Regarding `COc1ccc(S(=O)(=O)N2CCCCN3[C@H](C2)[C@@H](c2ccc(C#CCC(C)C)cc2)[C@@H]3CO)cc1`, for the setting “at 19.5 µM unless noted”, the max activity is 29.4% [at 10 µM].
Turning to `COCCC(=O)C1Cc2nc(-c3ccccc3)sc2N1CC1CC1` (configuration not stated), the max activity (at 19.5 µM unless noted) is -9.12% [at 0.3 µM].
As for `O=C(C1CCCCC1)N1C[C@@H]2N[C@H](C1)C2c1ccc(-c2ccccc2F)cc1` (some centres not stated), the max activity (at 19.5 µM unless noted) was 13.7% [at 2.6 µM].
Take `C=CCN1C(=O)CC[C@H]2[C@@H]1CCN2S(=O)(=O)CC`: where the note is “at 19.5 µM unless noted”, the max activity was -17.5% [at 10 µM].
With `CCCNC(=O)N1C[C@@H]2N[C@H](C1)C2c1ccc(-c2ccc(OC)cc2)cc1` (some centres not stated), the max activity (at 19.5 µM unless noted) was 11.6% [at 21 µM].
As to `Cc1ccc(CN2CC3CN(Cc4cccc(F)c4)CC3C2)s1` (configuration not stated), the max activity (at 19.5 µM unless noted) was -13.6% [at 1.2 µM].
For `Cc1cnc(N2CCC3(CCN(CC4CC4)C3=O)CC2)nc1`, the max activity (at 19.5 µM unless noted) is -10.4%.
On the same count and under the same terms, under `COCC#Cc1ccc([C@@H]2[C@@H](CO)N3C(=O)CN(C(=O)c4ccncc4)C[C@@H]23)cc1` stands -8.48% [at 10 µM]; under `CC(C)[C@H](CO)Nc1nc(Nc2ccc(C(=O)O)c(Cl)c2)c2ncn(C(C)C)c2n1`, -10.3% [at 10 µM]; under `O=C(NCc1ccccc1)C1CC2(CO1)CN(C(=O)c1ccc(F)cc1)c1ccccc12` (configuration not stated), -16.3% [at 10 µM].
With `O=C1N(CC2CC2)CCC12CCCN(Cc1cncc(Cl)c1)CC2` (configuration not stated), the max activity (at 19.5 µM unless noted) is -16.7% [at 10 µM].
For `O=C(Nc1ccc(F)cc1)N1CC(=O)N2[C@@H](CO)[C@@H](c3ccc(C4=CCCC4)cc3)[C@@H]2C1`, the max activity (at 19.5 µM unless noted) was 14.9%.
Consider `N#C[C@@H]1N[C@H](CO)[C@H]1c1ccc(-c2cccc(F)c2)cc1`, for which, under “at 19.5 µM unless noted”, the max activity was 13.1%.
For `CS(=O)(=O)N1CCN(C2CCOCC2)CC(C(=O)O)C1` (configuration not stated), the max activity (at 19.5 µM unless noted) is -14.9% [at 5 µM].
The same measure, in the same setting: under `COc1ccc(-c2nc(CN(c3ccccc3OC)S(=O)(=O)c3ccccc3)c(C)o2)cc1` stands -9.94% [at 0.6 µM]; under `CCOc1ccc(-c2nc(CN(c3ccc(OC)cc3)S(=O)(=O)c3cccs3)c(C)o2)cc1`, 18.6% [at 10 µM].
In the case of `CC(C)Oc1ccc(NC(=O)c2nc3c(n2C(C)C)CCN(C(=O)c2ccccc2)C3)cc1`, the max activity (at 19.5 µM unless noted) was 12.7% [at 0.08 µM].
Same read-out and setting: under `CCOC(=O)c1nn(Cc2ccccc2)c2c1CN(C(=O)CN1CC(c3ccccc3)CC1=O)CC2` (configuration not stated) stands -13.6%; under `O=C(C1CCOCC1)N1CC(=O)N2[C@@H](CO)[C@@H](c3ccc(C#CC4CCCCC4)cc3)[C@@H]2C1`, 14.6%.
On to `CC(C)C#Cc1ccc([C@H]2[C@@H](CO)N3C(=O)CN(C(=O)NC4CCCC4)C[C@H]23)cc1`, for which the max activity (at 19.5 µM unless noted) was -5.62% [at 10 µM].
On to `Cc1nc2ccccc2n1CC(O)Cn1c2ccccc2c2ccccc21` (configuration not stated), for which the max activity (at 19.5 µM unless noted) was -12.4%.
For `O=C(Cc1cccnc1)N1CC(=O)N2[C@H](CO)[C@H](c3ccc(C#CC4CCCCC4)cc3)[C@H]2C1`, the max activity (at 19.5 µM unless noted) is -8.11% [at 0.3 µM].
As to `CN(C)C(=O)COCc1cncc2c1CCN(c1ccccn1)C2`, the max activity (at 19.5 µM unless noted) was -8.88% and 11.8%.
As to `Cc1ccccc1S(=O)(=O)N1CCCCN2[C@H](C1)[C@H](c1ccc(C#CCN(C)C)cc1)[C@@H]2CO`, the max activity (at 19.5 µM unless noted) was 20.9% [at 10 µM].
Regarding `Clc1ccccc1CSc1nc(NC2CCCCC2)c2ccccc2n1`, the max activity (at 19.5 µM unless noted) was 12.5%.
In the case of `CS(=O)(=O)N1CC(=O)N2[C@H](CO)[C@@H](c3ccc(Br)cc3)[C@H]2C1`, the max activity (at 19.5 µM unless noted) is 4.03%.
Consider `COc1cccc(-c2ccc(C3[C@H]4CNC[C@@H]3N4CC3CCCCC3)cc2)c1` (some centres not stated), for which, for the setting “at 19.5 µM unless noted”, the max activity is 15.2%.
Regarding `COc1cccc(-c2ccc(C3[C@H]4CNC[C@@H]3N4C(=O)NC3CCCCC3)cc2)c1` (some centres not stated), the max activity (at 19.5 µM unless noted) was 28.1%.
